The values below come from PubChem BioAssay AID709 (SRMLSC, 2007).

Out of some 65,000 compounds screened, about 3,600 (5.5%) were called active. The entries come from a sample that favours actives as a whole. A number with no mark means an inactive call.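 The calls were made as follows: active = at 10 µM, mean starting fluorescence two-fold or more over control wells; inactive = the rest.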

The test can be described thus: intrinsic fluorescence of library compounds, ex339/em460 – biochemical, MLSMR library, data from DPM-DC assay, artefact control, profiling panel (AID 709).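 Also: signal is the first read of a kinetic run.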 The note with it: compound autofluorescence, ex339/em460 nm, NADH buffer; at 10 µM; hits give high values; 1 = no-compound wells, NADH background.
For `Cc1ccc(C(=O)CS(C)(=O)=O)cc1`, the fluorescence fold increase was 1.35.

On to `C[N+]1(CCNC(=O)/C=N/O)CCCCC1`, for which the fluorescence fold increase was 1.1.

On to `Cc1cc(C)n(-c2nc(SCC(=O)N3CCCC3)c3c4c(sc3n2)CCCC4)n1`, for which the fluorescence fold increase was 1.3.

With `O=C(CSC1=Nc2ccccc2C2=NC(c3ccccc3)C(=O)N12)NCC1CCCO1` (stereo not given), the fluorescence fold increase is 2.12 (active).

`O=C1C2(c3ccccc3)CN(CCCO)CC1(c1ccccc1)CN(CCCO)C2`: the fluorescence fold increase was 1.

For `CCOc1cc(C(=S)N2CCOCC2)ccc1O`, the fluorescence fold increase was 1.04.

With `Nc1ncc(-c2cc3ccccc3oc2=O)s1`, the fluorescence fold increase is 1.43.

For `N#C/C=C1\Sc2ccccc2C(=O)N1CC(=O)N1CCN(S(=O)(=O)c2ccccc2)CC1`, the fluorescence fold increase was 1.1.

Turning to `COc1ccc(-c2ccnc(SCC(=O)N3CCOCC3)n2)cc1`, the fluorescence fold increase is 1.54.

As to `CCNC(=O)CN(c1ccc(C)cc1)S(=O)(=O)c1ccc(SC)cc1`, the fluorescence fold increase is 1.06.

Consider `CCOC(=O)C1CCCCN1Cc1ccc(OC)c(OC)c1OC` (stereo not given), for which the fluorescence fold increase is 1.06.

On to `CC(=O)c1sc2nc(SCC(=O)N3CCCCC3)[nH]c(=O)c2c1C`, for which the fluorescence fold increase was 2.68 (active).

As for `O=c1[nH]c(-c2ccccc2)c(-c2ccccc2)[nH]1`, the fluorescence fold increase was 3.71 (active).

Take `CCN1CCCC1CNc1ncnc2c1[nH]c1ccc(F)cc12` (stereo not given): the fluorescence fold increase was 3.05 (active).

Take `O=C(COc1ccccc1)NCCc1nc2ccccc2[nH]1`: the fluorescence fold increase is 1.13.

`Cc1ccc(Oc2nc3ccccc3n3c(C)nnc23)cc1`: the fluorescence fold increase was 1.08.

In the case of `Cc1nnc(SCC(=O)NCc2ccccc2)s1`, the fluorescence fold increase was 1.06.

Turning to `CS(=O)(=O)NCc1ccc(C(=O)NCc2ccccc2)cc1`, the fluorescence fold increase was 1.04.

In the case of `Cc1cc(C(=O)CC#N)c(C)n1CC(F)(F)F`, the fluorescence fold increase was 1.05.

Regarding `CC(C)Oc1ccc(C(=O)Nc2cc(=O)n(C)c(=O)n2C)cc1`, the fluorescence fold increase is 1.01.

As to `CCCCNC(=O)c1c[nH]c2ccc(S(=O)(=O)Nc3ccc(OCC)cc3)cc2c1=O`, the fluorescence fold increase is 1.15.

Turning to `Cc1cc(=O)oc(C)c1C(=O)Nc1cnc2ccccc2c1`, the fluorescence fold increase is 1.27.

With `COc1cc2cc(CN(CCN3CCCC3)C(=O)Nc3ccccc3Cl)c(=O)[nH]c2cc1OC`, the fluorescence fold increase is 2.13 (active).

On to `N#Cc1c(N)n(CCOC(=O)c2ccc(Cl)cc2)c2nc3ccccc3nc12`, for which the fluorescence fold increase is 2.28 (active).

Regarding `CC1CCCN(C(=O)Cn2c(=O)oc3ccccc32)C1` (stereo not given), the fluorescence fold increase is 1.09.
